According to article PMC7862700, “An all-to-all approach to the identification of sequence-specific readers for epigenetic DNA modifications on cytosine”:

Columns and labels:
Assay in all cases: DAPPL (digital affinity profiling via proximity ligation, sequencing); 10 mM Tris-HCl pH 7.5, 50 mM NaCl, 1 mM DTT, 4% glycerol, room temperature, 30 min; GST-TFs on glutathione beads, 16-mer random dsDNA library, 0.1% formaldehyde crosslink after washing; high values mean tight binding
[1] = biological target: T1, FLI1 (Homo sapiens, UniProt Q01543 1-452); details: protein: recombinant; tags: N-terminal GST; dsDNA, one strand shown
T1 sequence: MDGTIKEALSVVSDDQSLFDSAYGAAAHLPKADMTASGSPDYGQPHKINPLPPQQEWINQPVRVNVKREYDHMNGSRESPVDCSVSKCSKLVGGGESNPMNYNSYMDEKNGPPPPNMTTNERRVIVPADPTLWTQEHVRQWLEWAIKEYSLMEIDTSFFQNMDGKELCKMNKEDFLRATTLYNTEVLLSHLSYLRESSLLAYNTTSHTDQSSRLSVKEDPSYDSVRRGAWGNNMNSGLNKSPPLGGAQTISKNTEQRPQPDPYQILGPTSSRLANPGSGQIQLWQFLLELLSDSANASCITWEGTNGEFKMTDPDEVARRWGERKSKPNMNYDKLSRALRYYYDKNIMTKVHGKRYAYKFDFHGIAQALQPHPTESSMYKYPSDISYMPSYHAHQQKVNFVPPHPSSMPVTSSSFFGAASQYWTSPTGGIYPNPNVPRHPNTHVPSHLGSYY
Procedure, shortened: (§1)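 Binding signal is defined as a hexamer's read frequency for one factor over its frequency for the tag-only sample. To obtain reads, GST-fused human transcription factors were expressed in yeast, captured on glutathione beads, barcoded with DNA and pooled with that sample. Pools met 200 nmole of a 16-mer random double-stranded DNA library in Tris/NaCl/DTT/glycerol buffer for 30 min at room temperature before washing, 0.1% formaldehyde crosslinking, proximity ligation (BsaI/T4 ligase, 1 h, 37 °C), PCR and Illumina NextSeq500 sequencing.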

[2] = biological target: T2, ELF5 (Homo sapiens, UniProt Q9UKW6-2 1-255); details: protein: recombinant; tags: N-terminal GST; dsDNA, one strand shown
T2 sequence: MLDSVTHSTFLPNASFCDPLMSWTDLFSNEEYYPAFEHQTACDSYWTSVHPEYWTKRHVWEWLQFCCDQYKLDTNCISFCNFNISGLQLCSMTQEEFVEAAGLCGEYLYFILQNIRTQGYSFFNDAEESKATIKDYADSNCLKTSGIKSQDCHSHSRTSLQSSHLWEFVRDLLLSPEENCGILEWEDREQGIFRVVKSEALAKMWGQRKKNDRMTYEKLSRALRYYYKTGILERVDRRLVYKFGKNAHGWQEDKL
Procedure, shortened: as §1

[3] = biological target: HSF1 (Homo sapiens, UniProt Q00613 1-529); details: protein: recombinant; tags: N-terminal GST; chain copies: 3; dsDNA, one strand shown
Procedure, shortened: as §1

[4] = biological target: T3, ELK1 (Homo sapiens, UniProt P19419 1-428); details: protein: recombinant; tags: N-terminal GST; dsDNA, one strand shown
T3 sequence: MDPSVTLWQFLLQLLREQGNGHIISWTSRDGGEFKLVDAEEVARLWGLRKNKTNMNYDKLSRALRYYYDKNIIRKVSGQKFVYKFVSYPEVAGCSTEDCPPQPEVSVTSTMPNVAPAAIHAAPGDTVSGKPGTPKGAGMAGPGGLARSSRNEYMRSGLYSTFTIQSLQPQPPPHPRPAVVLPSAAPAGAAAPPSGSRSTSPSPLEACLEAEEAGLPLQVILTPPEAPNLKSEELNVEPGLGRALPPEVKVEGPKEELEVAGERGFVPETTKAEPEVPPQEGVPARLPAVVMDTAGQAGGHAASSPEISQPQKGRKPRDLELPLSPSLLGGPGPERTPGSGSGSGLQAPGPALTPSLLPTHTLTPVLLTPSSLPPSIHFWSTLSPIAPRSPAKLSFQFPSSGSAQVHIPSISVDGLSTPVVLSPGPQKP
Procedure, shortened: as §1

[5] = biological target: T4, GABPA (Homo sapiens, UniProt Q06546 1-454); details: protein: recombinant; tags: N-terminal GST; dsDNA, one strand shown
T4 sequence: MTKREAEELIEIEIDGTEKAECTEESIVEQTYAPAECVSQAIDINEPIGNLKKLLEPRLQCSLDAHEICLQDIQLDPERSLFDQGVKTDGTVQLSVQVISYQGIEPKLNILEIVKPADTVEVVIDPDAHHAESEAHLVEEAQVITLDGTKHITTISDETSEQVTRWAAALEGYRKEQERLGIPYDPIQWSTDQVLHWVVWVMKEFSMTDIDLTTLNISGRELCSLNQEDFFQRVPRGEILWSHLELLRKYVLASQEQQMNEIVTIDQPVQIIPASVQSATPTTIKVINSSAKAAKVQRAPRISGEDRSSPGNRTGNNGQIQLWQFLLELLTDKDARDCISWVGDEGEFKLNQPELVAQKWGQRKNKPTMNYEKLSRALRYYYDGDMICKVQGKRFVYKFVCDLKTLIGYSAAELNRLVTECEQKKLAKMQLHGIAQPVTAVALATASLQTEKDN
Procedure, shortened: as §1

[6] = biological target: T5, ERG (Homo sapiens, UniProt P11308 1-479); details: protein: recombinant; tags: N-terminal GST; dsDNA, one strand shown
T5 sequence: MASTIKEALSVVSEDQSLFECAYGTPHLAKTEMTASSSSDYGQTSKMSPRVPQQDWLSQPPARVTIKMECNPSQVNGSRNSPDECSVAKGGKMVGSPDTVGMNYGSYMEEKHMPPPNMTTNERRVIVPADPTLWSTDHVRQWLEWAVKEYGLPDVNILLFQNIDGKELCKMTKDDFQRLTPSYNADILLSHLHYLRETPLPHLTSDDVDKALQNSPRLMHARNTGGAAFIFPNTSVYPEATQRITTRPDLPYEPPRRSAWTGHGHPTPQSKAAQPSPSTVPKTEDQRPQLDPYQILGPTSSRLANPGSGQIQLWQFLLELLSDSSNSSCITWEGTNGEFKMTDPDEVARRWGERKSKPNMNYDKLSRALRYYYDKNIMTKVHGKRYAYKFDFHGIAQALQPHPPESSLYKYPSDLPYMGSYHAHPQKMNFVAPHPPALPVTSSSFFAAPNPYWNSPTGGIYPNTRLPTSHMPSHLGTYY
Procedure, shortened: as §1

[7] = biological target: T6, ELK3 (Homo sapiens, UniProt P41970 1-407); details: protein: recombinant; tags: N-terminal GST; dsDNA, one strand shown
T6 sequence: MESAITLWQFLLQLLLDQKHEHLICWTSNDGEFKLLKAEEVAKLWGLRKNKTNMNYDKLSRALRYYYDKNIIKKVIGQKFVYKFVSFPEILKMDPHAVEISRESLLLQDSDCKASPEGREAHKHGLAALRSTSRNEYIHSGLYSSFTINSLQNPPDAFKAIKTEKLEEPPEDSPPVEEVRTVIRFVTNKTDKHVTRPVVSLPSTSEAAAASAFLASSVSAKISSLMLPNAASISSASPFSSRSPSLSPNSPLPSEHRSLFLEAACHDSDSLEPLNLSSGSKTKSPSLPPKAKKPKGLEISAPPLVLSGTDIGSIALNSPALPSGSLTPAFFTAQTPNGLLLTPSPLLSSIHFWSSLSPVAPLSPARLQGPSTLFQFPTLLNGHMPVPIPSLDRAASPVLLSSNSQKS
Procedure, shortened: as §1

[8] = biological target: T7, FEV (Homo sapiens, UniProt Q99581 1-238); details: protein: recombinant; tags: N-terminal GST; dsDNA, one strand shown
T7 sequence: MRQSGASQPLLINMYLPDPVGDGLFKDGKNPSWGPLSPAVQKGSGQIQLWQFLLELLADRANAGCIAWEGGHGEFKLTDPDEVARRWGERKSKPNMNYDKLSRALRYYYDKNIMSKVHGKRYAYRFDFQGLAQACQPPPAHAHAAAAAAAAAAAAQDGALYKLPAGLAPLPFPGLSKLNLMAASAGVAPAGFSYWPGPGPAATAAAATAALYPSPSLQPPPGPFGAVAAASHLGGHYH
Procedure, shortened: as §1

[9] = biological target: T8, ETV3L (Homo sapiens, UniProt Q6ZN32 1-361); details: protein: recombinant; tags: N-terminal GST; dsDNA, one strand shown
T8 sequence: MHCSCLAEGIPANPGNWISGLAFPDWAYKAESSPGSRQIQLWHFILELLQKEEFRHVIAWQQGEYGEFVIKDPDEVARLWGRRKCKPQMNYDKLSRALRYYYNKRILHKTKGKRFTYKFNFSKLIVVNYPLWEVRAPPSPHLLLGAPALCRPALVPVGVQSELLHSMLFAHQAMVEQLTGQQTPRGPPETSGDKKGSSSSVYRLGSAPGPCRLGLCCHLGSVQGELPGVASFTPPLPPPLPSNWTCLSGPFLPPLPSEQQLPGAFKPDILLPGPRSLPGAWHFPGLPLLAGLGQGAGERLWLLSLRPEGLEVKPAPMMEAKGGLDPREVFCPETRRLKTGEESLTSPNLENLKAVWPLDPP
Procedure, shortened: as §1

[10] = biological target: T9, ETS2 (Homo sapiens, UniProt P15036 1-469); details: protein: recombinant; tags: N-terminal GST; dsDNA, one strand shown
T9 sequence: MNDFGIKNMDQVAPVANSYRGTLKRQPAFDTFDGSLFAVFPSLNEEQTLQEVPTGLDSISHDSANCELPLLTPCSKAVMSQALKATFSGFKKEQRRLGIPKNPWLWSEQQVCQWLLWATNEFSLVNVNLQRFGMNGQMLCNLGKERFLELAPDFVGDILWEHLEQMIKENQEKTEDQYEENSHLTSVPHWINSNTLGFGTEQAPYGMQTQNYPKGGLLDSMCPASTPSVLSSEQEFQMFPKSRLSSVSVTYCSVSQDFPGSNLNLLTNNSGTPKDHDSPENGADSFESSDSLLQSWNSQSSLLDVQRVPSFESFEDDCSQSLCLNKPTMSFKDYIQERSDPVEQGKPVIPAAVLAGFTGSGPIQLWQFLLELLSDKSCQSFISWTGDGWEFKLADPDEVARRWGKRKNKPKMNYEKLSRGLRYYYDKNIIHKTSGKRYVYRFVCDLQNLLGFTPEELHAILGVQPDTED
Procedure, shortened: as §1

[11] = biological target: T10, SPDEF (Homo sapiens, UniProt O95238 1-335); details: protein: recombinant; tags: N-terminal GST; dsDNA, one strand shown
T10 sequence: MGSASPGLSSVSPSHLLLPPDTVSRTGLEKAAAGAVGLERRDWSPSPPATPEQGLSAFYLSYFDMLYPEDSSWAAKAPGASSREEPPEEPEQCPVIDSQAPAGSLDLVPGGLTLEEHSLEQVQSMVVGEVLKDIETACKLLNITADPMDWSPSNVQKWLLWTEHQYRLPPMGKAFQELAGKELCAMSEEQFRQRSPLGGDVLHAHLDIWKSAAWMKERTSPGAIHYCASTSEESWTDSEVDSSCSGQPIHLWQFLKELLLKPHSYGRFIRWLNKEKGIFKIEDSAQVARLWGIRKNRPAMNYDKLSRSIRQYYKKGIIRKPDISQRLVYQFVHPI
Procedure, shortened: as §1

[12] = biological target: T11, ETV7 (Homo sapiens, UniProt Q9Y603 1-341); details: protein: recombinant; tags: N-terminal GST; dsDNA, one strand shown
T11 sequence: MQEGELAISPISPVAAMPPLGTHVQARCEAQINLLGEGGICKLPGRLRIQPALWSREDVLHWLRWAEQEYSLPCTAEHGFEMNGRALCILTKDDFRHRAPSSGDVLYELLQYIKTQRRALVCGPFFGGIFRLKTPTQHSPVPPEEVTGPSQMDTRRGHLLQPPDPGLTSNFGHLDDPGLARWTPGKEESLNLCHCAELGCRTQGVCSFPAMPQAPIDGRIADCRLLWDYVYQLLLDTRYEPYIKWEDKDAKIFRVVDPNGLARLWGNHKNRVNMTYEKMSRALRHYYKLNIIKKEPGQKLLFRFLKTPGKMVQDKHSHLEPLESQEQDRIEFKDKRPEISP
Procedure, shortened: as §1

[13] = biological target: T12, ETV3 (Homo sapiens, UniProt P41162-2 1-143); details: protein: recombinant; tags: N-terminal GST; dsDNA, one strand shown
T12 sequence: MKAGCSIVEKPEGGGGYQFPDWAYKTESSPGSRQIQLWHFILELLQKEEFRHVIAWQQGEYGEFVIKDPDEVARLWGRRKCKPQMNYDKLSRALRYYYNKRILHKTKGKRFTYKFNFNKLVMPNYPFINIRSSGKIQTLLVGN
Procedure, shortened: as §1

[14] = biological target: ETV6 (Homo sapiens, UniProt P41212 1-452); details: protein: recombinant; tags: N-terminal GST; dsDNA, one strand shown
Procedure, shortened: as §1

Chain of ETV6 (P41212 whole entry): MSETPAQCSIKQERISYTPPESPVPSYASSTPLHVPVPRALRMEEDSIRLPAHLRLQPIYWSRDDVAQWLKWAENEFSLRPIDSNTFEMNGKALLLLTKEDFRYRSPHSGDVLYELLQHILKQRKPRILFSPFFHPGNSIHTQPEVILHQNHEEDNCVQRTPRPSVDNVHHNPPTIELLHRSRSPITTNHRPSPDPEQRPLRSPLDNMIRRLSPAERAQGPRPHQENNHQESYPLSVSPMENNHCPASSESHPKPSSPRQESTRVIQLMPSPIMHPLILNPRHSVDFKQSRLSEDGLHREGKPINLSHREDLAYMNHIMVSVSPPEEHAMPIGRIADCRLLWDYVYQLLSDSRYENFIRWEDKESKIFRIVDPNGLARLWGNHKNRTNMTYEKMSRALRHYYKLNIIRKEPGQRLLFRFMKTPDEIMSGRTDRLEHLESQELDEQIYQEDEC
Chain of HSF1 (Q00613 whole entry): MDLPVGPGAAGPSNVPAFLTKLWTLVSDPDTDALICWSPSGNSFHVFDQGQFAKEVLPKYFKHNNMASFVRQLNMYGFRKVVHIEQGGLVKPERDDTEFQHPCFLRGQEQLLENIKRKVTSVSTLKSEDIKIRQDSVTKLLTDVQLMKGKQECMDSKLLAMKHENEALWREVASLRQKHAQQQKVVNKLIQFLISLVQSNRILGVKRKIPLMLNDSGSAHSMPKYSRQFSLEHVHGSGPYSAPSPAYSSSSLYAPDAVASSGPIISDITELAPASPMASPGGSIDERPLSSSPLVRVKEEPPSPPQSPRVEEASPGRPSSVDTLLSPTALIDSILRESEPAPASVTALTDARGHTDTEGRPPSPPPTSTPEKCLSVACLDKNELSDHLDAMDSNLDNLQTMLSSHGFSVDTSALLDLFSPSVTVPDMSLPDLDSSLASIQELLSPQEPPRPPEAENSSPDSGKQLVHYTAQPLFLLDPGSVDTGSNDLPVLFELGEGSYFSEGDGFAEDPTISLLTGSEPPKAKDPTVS

Sequence: GACGTT
- binding signal [1]: 1.05 fold enrichment (6-mer frequency, TF over GST control)
- binding signal [2]: 1.01 fold enrichment (6-mer frequency, TF over GST control)

Sequence: GAGAAT
- binding signal [3]: 1.44 fold enrichment (6-mer frequency, TF over GST control)

Sequence: CCGGTG
- binding signal [1]: 1.04 fold enrichment (6-mer frequency, TF over GST control)
- binding signal [4]: 1.09 fold enrichment (6-mer frequency, TF over GST control)
- binding signal [5]: 1.08 fold enrichment (6-mer frequency, TF over GST control)
- binding signal [6]: 1.19 fold enrichment (6-mer frequency, TF over GST control)
- binding signal [7]: 1.08 fold enrichment (6-mer frequency, TF over GST control)
- binding signal [8]: 1.35 fold enrichment (6-mer frequency, TF over GST control)
- binding signal [9]: 1.01 fold enrichment (6-mer frequency, TF over GST control)
- binding signal [10]: 1.02 fold enrichment (6-mer frequency, TF over GST control)
- binding signal [11]: 1.13 fold enrichment (6-mer frequency, TF over GST control)
- binding signal [12]: 1.04 fold enrichment (6-mer frequency, TF over GST control)
- binding signal [13]: 1.08 fold enrichment (6-mer frequency, TF over GST control)
- binding signal [14]: 1.02 fold enrichment (6-mer frequency, TF over GST control)
